In PubChem BioAssay (NCATS):
Records with an inconclusive call do not appear. Activity calls are given as the source filed them. Unless noted, calls come from the whole dose curve; as a rule, active = well fitted curve in the direction sought with a large enough effect; inconclusive = small, poorly fitted or top-dose-only effect, or another doubt; inactive = no such curve, though single readings can be large; an effect the other way counts as inactive or inconclusive.

Key:
[1] = biological target: Peroxisome proliferator-activated receptor delta (Homo sapiens) (UniProt Q03181); assay: qHTS assay for small molecule agonists of peroxisome proliferator-activated receptor delta signaling (AID 588534; calls by dose curve)
Sequence of Peroxisome proliferator-activated receptor delta (Homo sapiens) (Q03181 whole entry, looked up): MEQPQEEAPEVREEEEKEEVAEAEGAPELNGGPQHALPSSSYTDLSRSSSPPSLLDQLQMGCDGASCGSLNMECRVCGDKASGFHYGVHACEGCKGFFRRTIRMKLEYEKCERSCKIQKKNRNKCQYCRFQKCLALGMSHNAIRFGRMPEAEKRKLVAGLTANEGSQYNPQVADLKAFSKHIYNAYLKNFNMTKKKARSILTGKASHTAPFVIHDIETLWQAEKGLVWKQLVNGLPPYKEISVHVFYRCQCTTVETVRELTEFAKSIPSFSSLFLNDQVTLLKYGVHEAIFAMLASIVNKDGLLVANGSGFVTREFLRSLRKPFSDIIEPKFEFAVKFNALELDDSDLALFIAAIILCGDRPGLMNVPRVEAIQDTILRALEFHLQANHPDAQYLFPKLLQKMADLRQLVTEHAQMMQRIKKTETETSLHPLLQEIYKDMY
Procedure, shortened: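 EC50 and efficacy values derive from Hill fits of a concentration series in a beta-lactamase reporter cell assay. Exposure is 18 hrs at 37 C, with CCF4 fluorescence as the readout.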

[2] = qHTS for Inhibitors of the Functional Ribonucleoprotein Complex (vRNP) of Lassa (LASV) Arenavirus: LASV Primary Screen - GLuc reporter signal (AID 1347082; calls by dose curve; tested in HEK293 reporter line; note: series mostly up to about 57 µM; nearly all actives have a fitted effect of over 60% in size)
[3] = qHTS for Inhibitors of the Functional Ribonucleoprotein Complex (vRNP) of Lassa (LASV) Arenavirus: Viability assay - alamar blue signal for LASV Primary Screen (AID 1347083; calls by dose curve; tested in HEK293 reporter line; note: series mostly up to about 57 µM; nearly all actives have a fitted effect of over 80% in size)
[4] = qHTS for Inhibitors of the Functional Ribonucleoprotein Complex (vRNP) of Lymphocytic Choriomeningitis Arenaviruses (LCMV): Viability assay - alamar blue signal for LCMV Primary Screen (AID 1347085; calls by dose curve; tested in HEK293 reporter line; note: series mostly up to about 57 µM; nearly all actives have a fitted effect of over 80% in size)
[5] = biological target: Nucleoprotein (Lymphocytic choriomeningitis virus (strain Armstrong)) (UniProt P09992); assay: qHTS for Inhibitors of the Functional Ribonucleoprotein Complex (vRNP) of Lymphocytic Choriomeningitis Arenaviruses (LCMV): LCMV Primary Screen - GLuc reporter signal (AID 1347086; calls by dose curve; note: series mostly up to about 57 µM; nearly all actives have a fitted effect of over 70% in size)
Sequence of Nucleoprotein (Lymphocytic choriomeningitis virus (strain Armstrong)) (P09992 whole entry, looked up): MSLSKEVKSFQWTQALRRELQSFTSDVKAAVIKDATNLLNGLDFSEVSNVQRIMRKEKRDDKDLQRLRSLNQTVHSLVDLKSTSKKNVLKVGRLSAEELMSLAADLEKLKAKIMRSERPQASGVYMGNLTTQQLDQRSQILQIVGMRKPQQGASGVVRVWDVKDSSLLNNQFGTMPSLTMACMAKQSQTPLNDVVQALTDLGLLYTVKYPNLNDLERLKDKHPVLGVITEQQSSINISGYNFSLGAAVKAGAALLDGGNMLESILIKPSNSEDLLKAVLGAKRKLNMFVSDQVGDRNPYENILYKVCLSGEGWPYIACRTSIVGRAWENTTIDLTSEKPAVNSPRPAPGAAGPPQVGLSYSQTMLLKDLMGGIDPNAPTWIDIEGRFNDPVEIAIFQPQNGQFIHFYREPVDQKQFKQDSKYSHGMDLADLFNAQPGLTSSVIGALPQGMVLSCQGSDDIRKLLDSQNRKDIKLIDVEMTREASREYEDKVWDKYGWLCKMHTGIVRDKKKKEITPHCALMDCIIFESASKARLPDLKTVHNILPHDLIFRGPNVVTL

[6] = biological target: Alpha-galactosidase (Coffea arabica) (UniProt Q42656); assay: Counterscreen for Glucocerebrosidase Inhibitors: qHTS Assay for Coffee Bean alpha-Galactosidase at pH 5.9 (AID 998)
Sequence of Alpha-galactosidase (Coffea arabica) (Q42656 whole entry, looked up): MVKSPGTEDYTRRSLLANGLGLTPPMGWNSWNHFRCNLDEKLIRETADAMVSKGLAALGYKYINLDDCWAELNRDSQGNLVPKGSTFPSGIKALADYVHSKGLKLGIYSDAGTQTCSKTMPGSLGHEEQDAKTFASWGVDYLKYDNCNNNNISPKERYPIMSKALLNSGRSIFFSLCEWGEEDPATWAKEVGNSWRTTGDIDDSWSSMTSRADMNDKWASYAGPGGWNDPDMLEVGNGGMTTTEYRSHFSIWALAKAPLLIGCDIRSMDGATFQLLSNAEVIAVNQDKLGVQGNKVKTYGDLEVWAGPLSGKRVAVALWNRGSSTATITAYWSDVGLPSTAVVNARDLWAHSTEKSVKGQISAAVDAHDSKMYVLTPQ
Procedure, shortened: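 Enzyme 2 nM + cpd (0.7 nM–77 uM titration) + 4-MU-alpha-Gal 80 uM, pH 5.9 citrate/Tween-20, RT 20 min, NaOH/glycine stop pH 10, fluor 365/440. Normalized to no-enzyme and full-activity controls; Hill-fit AC50.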

[7] = Inducers of the Endoplasmic Reticulum Stress Response (ERSR) in human glioma: Validation (AID 504836)
Procedure, shortened: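 Stably transfected U87-MG glioma cells carrying a GRP78-based luciferase sensor; 16 h compound incubation. Luminescence end-point read 10 min after Bright-Glo addition at room temperature.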

[8] = biological target: Ubiquitin carboxyl-terminal hydrolase 1 (Homo sapiens) (UniProt O94782); assay: Inhibitors of USP1/UAF1: Pilot qHTS (AID 504865);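 note: rhodamine fluorescence freed from ubiquitin-rhodamine substrate followed over time; top concentration of the series differs between compounds; nearly all actives have a fitted effect of over 35% in size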
Sequence of Ubiquitin carboxyl-terminal hydrolase 1 (Homo sapiens) (O94782 whole entry, looked up): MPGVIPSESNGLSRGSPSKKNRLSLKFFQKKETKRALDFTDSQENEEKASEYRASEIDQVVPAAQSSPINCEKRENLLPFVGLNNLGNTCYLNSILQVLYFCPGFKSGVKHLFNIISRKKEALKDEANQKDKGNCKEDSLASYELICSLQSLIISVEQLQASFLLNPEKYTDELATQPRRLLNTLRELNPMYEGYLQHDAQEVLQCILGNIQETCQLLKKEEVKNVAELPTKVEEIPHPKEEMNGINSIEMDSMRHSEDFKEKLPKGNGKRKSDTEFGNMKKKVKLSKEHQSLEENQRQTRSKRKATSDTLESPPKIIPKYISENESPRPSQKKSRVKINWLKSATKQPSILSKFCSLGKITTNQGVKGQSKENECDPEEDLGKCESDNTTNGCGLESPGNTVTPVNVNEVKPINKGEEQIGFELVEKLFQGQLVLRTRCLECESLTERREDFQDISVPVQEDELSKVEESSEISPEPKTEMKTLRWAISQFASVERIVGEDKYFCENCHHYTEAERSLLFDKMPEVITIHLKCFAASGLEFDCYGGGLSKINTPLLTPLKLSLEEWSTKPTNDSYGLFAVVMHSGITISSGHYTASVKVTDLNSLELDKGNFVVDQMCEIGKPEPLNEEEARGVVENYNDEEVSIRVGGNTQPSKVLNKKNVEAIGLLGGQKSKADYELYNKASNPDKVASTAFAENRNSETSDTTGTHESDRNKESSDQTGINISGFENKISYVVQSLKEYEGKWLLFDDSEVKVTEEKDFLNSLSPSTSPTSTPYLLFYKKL
Procedure, shortened: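 USP1/UAF1 complex at 1 nM preincubated 15 min at room temperature with compound, then Ub-Rho substrate added at 150 nM final. Fluorescence (480/540 nm) read kinetically in 50 mM HEPES pH 7.8, 0.5 mM EDTA, 1 mM TCEP, 0.1 mg/ml BSA, 0.01% Tween-20.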

[9] = biological target: Alpha-galactosidase (Coffea arabica) (UniProt Q42656); assay: Counterscreen for Glucocerebrosidase Inhibitors: qHTS Assay for Coffee Bean alpha-Galactosidase at pH 4.5 (AID 957); note: series mostly up to about 77 µM
Procedure, shortened: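 Quantitative HTS of compounds (0.7 nM to 77 uM) against coffee bean alpha-galactosidase at pH 4.5, measuring 4-methylumbelliferone fluorescence released from 80 uM substrate.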

Measured: Potency

CC(=O)OCCC(C)C
inactive: [1] | [2] | [3] | [4] | [5]

CC(C)[C@H](NC(=O)OCc1ccccc1)C(=O)N[C@H](C=O)Cc1ccccc1
not listed: [1] | [8] | [9]
inactive: all other assays above

O=C(Nc1ccccc1)Nc1ccccc1
inactive: [1] | [2] | [3] | [4] | [5]

C=CCCCCCCCCCCCC
inactive: [1] | [2] | [3] | [4] | [5]

c1ccc2c(c1)CN1CCCC1=N2
inactive: [8] | [2] | [3] | [4] | [5]

NC(=NCc1ccccc1)NC(=O)c1nc(Cl)c(N)nc1N
not listed: [1] | [8]
inactive: all other assays above

CC[C@@H]1Cc2cc(O)ccc2C2=C1c1ccc(O)cc1C[C@H]2CC
not listed: [1] | [8]
inactive: all other assays above

Brc1ccc([C@H]2CN3CCSC3=N2)cc1
not listed: [1] | [8]
inactive: all other assays above
